IMPase inh – cell-permeable inhibitors of inositol monophosphatase (IMPase); P97697; CHO-M1 cells, IP1 accumulation, HTRF TR-FRET ratio; inhibition (IP1 accumulation), % at 46.1 µM; 120,000 tested, under 10 active; AID 901; active means well fitted curve in the direction sought with a large enough effect in the signal ratio, not every such curve was filed as active; inconclusive means small, poorly fitted or top-dose-only effect, or a change in a side signal; inactive means no such curve, though single readings can be large or run the other way; the % refers to the signal ratio;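 further: cells stimulated with carbachol in lithium chloride buffer; plate controls were DMSO basal wells for no effect and reference inhibitor wells for full effect; higher means more IMPase inhibition seen as more IP1 and lower FRET ratio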
Target sequence (P97697 whole entry, looked up): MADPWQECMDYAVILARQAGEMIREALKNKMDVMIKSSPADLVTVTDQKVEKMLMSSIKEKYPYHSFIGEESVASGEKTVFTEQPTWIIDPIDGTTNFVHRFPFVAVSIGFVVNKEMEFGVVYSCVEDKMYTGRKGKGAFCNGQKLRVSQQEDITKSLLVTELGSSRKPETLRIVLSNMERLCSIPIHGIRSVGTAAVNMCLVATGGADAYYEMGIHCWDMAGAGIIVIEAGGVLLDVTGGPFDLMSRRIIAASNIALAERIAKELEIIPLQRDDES
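Seeded CHO-M1 cells were dosed with compound at up to 46 uM, stimulated with carbachol for 30 min, then lysed in IP-One detection reagents. Higher IP1 lowers the TR-FRET signal.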
HPGD inh – blocks human HPGD enzyme activity. purified HPGD, NADH fluorescence kinetic, PGE2 substrate. P15428. Potency, µM, for inactives: at the top dose activity change, negative = inhibition, usual class: inhibitors. AID 894. hit rate 4.3% among 150,000; further: potency means the concentration at half of the fitted maximal effect
Target sequence (P15428 whole entry, looked up): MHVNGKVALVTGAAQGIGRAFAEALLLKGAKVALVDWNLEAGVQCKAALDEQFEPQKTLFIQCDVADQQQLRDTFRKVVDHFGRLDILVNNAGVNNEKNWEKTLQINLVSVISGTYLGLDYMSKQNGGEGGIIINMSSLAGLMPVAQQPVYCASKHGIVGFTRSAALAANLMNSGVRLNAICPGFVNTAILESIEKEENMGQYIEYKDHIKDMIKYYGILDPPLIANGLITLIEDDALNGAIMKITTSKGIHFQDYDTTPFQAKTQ
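20 nM HPGD preincubated 15 min at room temperature with compound in 50 mM Tris-HCl pH 8, 0.01% Tween 20. Started with 1 mM NAD+ and 30 uM prostaglandin E2; NADH fluorescence (360/450 nm) read 5 times over 30-s intervals, last minus first.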
12-hLO inh – 12-hLO (ALOX12) enzyme inhibition; P18054; purified 12-hLO, xylenol orange hydroperoxide absorbance; Potency, µM (doses to about 57.1 µM), inactives show at the highest dose activity change, negative = inhibition, actives largely listed as inhibitors; hit rate 0.12% among 150,000; AID 1452; active means well fitted curve in the direction sought with a large enough effect; inconclusive means small, poorly fitted or top-dose-only effect, or another doubt; inactive means no such curve, though single readings can be large; an effect the other way counts as inactive or inconclusive; further: potency means the concentration at half of the fitted maximal effect; nearly all actives have a fitted effect of over 55% in size
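150 nM 12hLO, 25 mM Hepes pH 7.0 + 0.01% Triton X-100; cpd preinc 15 min RT; 40 uM arachidonic acid, 30 min RT; Fe-XO 30 min; A573/A405 ratio as read-out.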
PNC inhibitor – inhibitors of perinucleolar compartment assembly; PC3M PTB-GFP, PNC prevalence imaging, 16 h; active compounds read low; activity change (PNC), negative = inhibition, % at 10 µM; hit rate 3.1% among 140,000; AID 2417;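 active means readout at or below -70, meaning at least 70% loss of cells showing the perinucleolar compartment, a nuclear body marking cancer cells; inconclusive means readout between -30 and a set limit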;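 further: plate controls were DMSO wells for no effect and camptothecin positive control wells for full effect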
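Compounds are pinned in duplicate onto adhered PC3M cells stably expressing GFP-tagged PTB and incubated 16 h at 37 C. Cells are then fixed, nuclei stained with Hoechst, and PNC-positive cells counted.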
IMPase Li inh – cell-permeable IMPase inhibitors with lithium potentiation; CHO-M1 cells, IP1 TR-FRET (IP-One), carbachol + lithium; Potency, µM (highest dose often 59.4 µM), for inactives: at the highest dose activity, negative = IMPase inhibition, usual class: inhibitors; hit rate 0.35% among 210,000; AID 1457; active means well fitted curve in the direction sought with a large enough effect; inconclusive means small, poorly fitted or top-dose-only effect, or another doubt; inactive means no such curve, though single readings can be large; an effect the other way counts as inactive or inconclusive;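 further: IP1 builds up when IMPase is blocked and the TR-FRET signal falls; potency means the concentration at half of the fitted maximal effect; plate controls were basal vehicle for no effect and high inhibitor control for full effect; nearly all actives have a fitted effect of over 50% in size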
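CHO cells stably expressing M1 receptor (2000/well, cultured 16–30 h) treated 30 min at 37C with compound plus low lithium. Cytosolic IP1 by TR-FRET (665/620 ratio and 620 channel) after 10 min lysis; AC50 by Hill fit.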
ALDH1A1 block – ALDH1A1 (human) enzyme inhibition | Potency, µM (top dose mostly 75.3 µM), inactives show at the top dose activity, negative = inhibition, most hits filed as inhibitors | hit rate 7.3% among 220,000 | P00352 | Purified ALDH1A1, NADH fluorescence, propionaldehyde substrate;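 further: potency means the concentration at half of the fitted maximal effect; plate controls were no enzyme wells and a reference inhibitor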
* marks the source's active call; other numbers are inactive results; ? = inconclusive; nt = no result shown; [ ] = dose if it differs, or a comment. The list is not random: actives were taken first. Their share in the collection is about 11%. Unless noted, the call rests on the fitted dose curve; in most records, active means well fitted inhibition curve with a large enough effect (not every such curve was filed as active); inconclusive means small, poorly fitted or top-dose-only effect, or another doubt; inactive means no such curve, though single readings can be large or run the other way. Unless noted, on the % scale 0 is the no-effect control and ±100 the full control effect.

SMILES	IMPase inh	HPGD inh	12-hLO inh	PNC inhibitor	IMPase Li inh	ALDH1A1 block
CC(C)Oc1ccc(C(=O)N(Cc2ccc(N(C)C)cc2)C2CCS(=O)(=O)C2)cc1 (stereo not given)	-2	nt	nt	nt	nt	nt
CC(C)(C)c1cnnn1-c1ccc(/C=N/Nc2ccc([N+](=O)[O-])cc2)cc1	-7	-18%	3%	2	14%	?
CCN(CC)S(=O)(=O)c1ccc(Cl)c(C(=O)N2CCc3ccccc32)c1	11	-11%	-2%	?	27%[38.3 µM]	?
CS(=O)(=O)c1ccc(-c2cn3cc(C(=O)O)ccc3n2)cc1	nt	nt	nt	nt	-29%	?
CCCC(=O)Nc1ccc2nn(-c3ccc(CC)cc3)nc2c1	-6	nt	nt	nt	nt	nt
CN(C)c1ccc(C(CNC(=O)c2ccccc2Br)c2c[nH]c3ccccc23)cc1 (stereo not given)	nt	-6%	-4%	-20	8%	7.9µM*
N[C@@](CC(=O)O)(Cc1ccccc1)C(=O)O	nt	-3%	3%[11.4 µM]	nt	0%	-6%[13.5 µM]
O=C(Nc1ccc2ccccc2c1)[C@H]1C[C@@H]1[C@H](NP(=O)(c1ccccc1)c1ccccc1)c1ccccc1	nt	-14%	-6%	nt	-13%	-2%
C[C@@]12CC[C@@H]3[C@H](CCC4=CC(=O)CC[C@]43C)[C@@H]1CC[C@@H]2C(=O)COS(=O)(=O)c1ccc(Br)cc1	nt	-14%	-10%[11.4 µM]	nt	-16%	3.5µM*
O=C(CN1CCN(Cc2ccccc2)CC1)c1ccc(Br)cc1	5	-12%	-5%	24	-20%[38.3 µM]	2.5µM*
CC(C)COC(=O)NCCCOC(=O)Nc1ccccc1	0	-11%	8%	4	0%[38.3 µM]	22µM*
COc1cc(OC)c(C(=O)COc2ncnc3ccccc23)c(OC)c1	-1	-2%	0%	?	-27%[38.3 µM]	16µM*
Fc1cccc(Cl)c1/C=N/n1c(-c2cccnc2)n[nH]c1=S	nt	nt	nt	nt	3%	?
CC1CCc2c(sc(NC(=O)COc3ccccc3C(C)(C)C)c2C#N)C1 (stereo not given)	-9	nt	nt	nt	nt	nt
S=c1nc(-c2cc(Cl)ccc2Cl)[nH][nH]1	nt	nt	nt	nt	-17%	6.3µM*
COc1cc2ccccc2cc1C(=O)Nc1cccc(-c2nc3cc(C)c(C)cc3o2)c1C	5	nt	nt	nt	nt	nt
O=C(CCC1CCCC1)NC1CCCCC1	3	16µM*	-1%	5	35%[38.3 µM]	7%
COc1c2c(cc3c1C(NC(N)=O)[N+](C)(C)CC3)OCO2 (stereo not given)	nt	-6%	nt	nt	-2%	-5%
c1ccc(-c2nnc(-c3ccccc3)o2)cc1	3	-13%	9%	48	1%[38.3 µM]	0%
C#C[C@@]1(O)CC[C@@H]2[C@@H]3CCC4=CC(=O)CC[C@@H]4[C@H]3CC[C@]21CC	6[20.6 µM]	4%	-3%[25.6 µM]	nt	4%	-9%[20.9 µM]
CCNCCCNCCCCNCCCNCC	-6	-10%	10%	nt	10%	-3%
COc1ccc(CNc2ncncc2-c2ccc(C(=O)N(C)C)cc2)c(OC)c1	nt	nt	nt	nt	0%	4%
Cc1ccc(-n2c(SCC(=O)NCC3CCCO3)nc3c(c2=O)SCC3)cc1 (stereo not given)	2	-27%	4%	-7	35%[38.3 µM]	25µM*
O=C(N/N=C\c1ccc(F)cc1)c1cc(OCC(F)(F)F)ccc1OCC(F)(F)F	4	-1%	-8%	-87*	11%[38.3 µM]	4%
Cc1ccccc1N1CC(C(=O)Nc2nnc(SCC(=O)Nc3nccs3)s2)CC1=O (stereo not given)	nt	-29%	-2%	4	-19%	16µM*
SMILES	IMPase inh	HPGD inh	12-hLO inh	PNC inhibitor	IMPase Li inh	ALDH1A1 block
CC(C)C[C@@H](CC(=O)N[C@@H](CCCN)CC(=O)N[C@@H]1CCNC[C@H]1C(=O)N[C@H](CC(=O)N[C@@H](CCC(=O)O)CC(=O)O)CC(C)C)NC(=O)[C@@H]1CCCC[C@H]1N	nt	-3%	2%	nt	12%	?
CC(C)Cn1c(=S)[nH]c2ccccc2c1=O	nt	nt	nt	nt	-1%	?
c1ccc2c(c1)OCC(c1csc3ncnc(N4CCOCC4)c13)O2 (stereo not given)	0	-5%	-5%	-21	1%[38.3 µM]	-1%
O=C(NCc1nc2ccccc2[nH]1)c1ccco1	-7	-4%	3%	-98*	-9%[38.3 µM]	2%
COc1ccc(-c2c(C#N)c(SCC(=O)Nc3cccc(Cl)c3)nc(C)c2C(=O)Nc2ccccc2)cc1OC	4	nt	nt	nt	nt	nt
Cc1ccc(-c2nnc(Nc3ccc(Br)cc3)c3ccccc23)cc1S(=O)(=O)NCC1CCCO1 (stereo not given)	-5	nt	nt	nt	nt	nt
Cc1ccc(NC(=S)NCc2cccs2)cc1	3	28µM*	-5%	12	22%[38.3 µM]	-7%
COc1cccc([C@@H]2Oc3ccc(Br)cc3C[C@H]2OC(=O)Nc2cc(OC)c(OC)c(OC)c2)c1	nt	-11%	nt	nt	-2%	-6%
CCN1C(=O)/C(=C/c2cn(C)nc2C)SC1=S	-1	-12%	-15%	30	31%[38.3 µM]	4µM*
COc1cccc(Nc2ncc3nc(C)c(=O)n(CCc4ccccc4)c3n2)c1	nt	nt	nt	nt	15%	?
O=C(OCCN1C(=O)c2cccc3c(N4CCOCC4)ccc(c23)C1=O)c1ccc(Cl)cc1Cl	-2	-15%	2%	-98*	14%	5%
COc1ccc(CSc2nc(C)cc(=O)[nH]2)cc1Br	6	16µM*	-4%	-22	28%[38.3 µM]	4%
CCOc1ccc2nc(SC3CC(=O)N(c4ccccc4)C3=O)sc2c1 (stereo not given)	12	-22%	-3%	9	23%[38.3 µM]	14µM*
CC1CCC2C(=O)OC(CO)CN2C1c1ccc(Br)cc1 (stereo not given)	nt	nt	nt	nt	nt	16%[13.5 µM]
CN(C)c1ncc2nc(CCc3ccccc3)c(=O)n(Cc3ccc(F)cc3)c2n1	nt	-25%	3%	nt	-8%	?
CC1=C(C(=O)Nc2ccccc2C(F)(F)F)C(c2sccc2C)NC(=S)N1 (stereo not given)	nt	nt	nt	nt	6%	4.5µM*
CCC(O)OC(O)CC (stereo not given)	nt	-3%	6%	nt	-9%	7%
CCN(CC(=O)N1CCN(C)CC1)S(=O)(=O)c1ccc(Cl)cc1	3	-8%	4%	-107*	8%[38.3 µM]	9%
COc1ccc(C(=O)Oc2ccc(C(=S)N3CCCC3)cc2)cc1OC	nt	-10%	-1%	?	-3%	-2%

Screens (PubChem)
